{"source": "paper PMC8384837", "about": "“Expanding the binding specificity for RNA recognition by a PUF domain”", "assay_in_all_cases": "yeast three-hybrid, YBZ-1, SC-Leu-His + 0.5 mM 3-AT, 4 days", "conditions_in_all_cases": "tags: N-Gal4 AD-HA kept; label: inside an RPR1-promoter hybrid RNA with tandem MS2 sites; ssRNA", "key": {"[1]": {"target": "T1, PUM1 PUF domain R6-RVT (Homo sapiens, UniProt Q14671 828-1176, N1043R;Y1044V;Q1047T)", "T1 sequence": "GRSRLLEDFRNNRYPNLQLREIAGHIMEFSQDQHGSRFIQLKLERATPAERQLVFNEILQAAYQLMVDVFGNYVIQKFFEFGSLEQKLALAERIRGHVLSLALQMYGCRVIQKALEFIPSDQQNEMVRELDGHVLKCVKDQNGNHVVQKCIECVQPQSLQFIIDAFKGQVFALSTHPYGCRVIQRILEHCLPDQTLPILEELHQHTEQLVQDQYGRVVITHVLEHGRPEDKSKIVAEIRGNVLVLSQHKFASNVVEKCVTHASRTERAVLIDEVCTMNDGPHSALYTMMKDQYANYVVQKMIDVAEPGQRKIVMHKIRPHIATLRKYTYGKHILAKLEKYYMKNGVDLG", "summary_of_the_method": "(§1)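 Repeat regions from input (SC-Leu) and selection (SC-Leu-His + 0.5 mM 3-AT) plates were PCR-amplified and Illumina-sequenced after four days of growth. The cells were strain YBZ-1 with a LexA–MS2 coat fusion and a HIS3 reporter, co-expressing Pumilio-1 PUF domain libraries and matching RNA elements from a centromeric plasmid. The interaction score is the log change in variant frequency from input to selection, taken in log2 with a pseudocount of 1 for absent variants.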"}, "[2]": {"target": "PUM1 PUF domain R5-KPI (Homo sapiens, UniProt Q14671 828-1176, C1007K;R1008P;Q1011I)", "summary_of_the_method": "as §1"}, "[3]": {"target": "PUM1 PUF domain R5-RYC (Homo sapiens, UniProt Q14671 828-1176, C1007R;R1008Y;Q1011C)", "summary_of_the_method": "as §1"}, "[4]": {"target": "T2, PUM1 PUF domain R6-NRK (Homo sapiens, UniProt Q14671 828-1176, Y1044R;Q1047K)", "T2 sequence": "T1 sequence with R216N, V217R, T220K", "summary_of_the_method": "as §1"}, "[5]": {"target": "T3, PUM1 PUF domain R6-SFV (Homo sapiens, UniProt Q14671 828-1176, N1043S;Y1044F;Q1047V)", "T3 sequence": "T1 sequence with R216S, V217F, T220V", "summary_of_the_method": "as §1"}, "[6]": {"target": "PUM1 PUF domain R8-KRT (Homo sapiens, UniProt Q14671 828-1176, N1122K;Y1123R;Q1126T)", "summary_of_the_method": "as §1"}, "[7]": {"target": "PUM1 PUF domain R4-AGY (Homo sapiens, UniProt Q14671 828-1176, N971A;H972G;Q975Y)", "summary_of_the_method": "as §1"}, "[8]": {"target": "PUM1 PUF domain R3-YRA (Homo sapiens, UniProt Q14671 828-1176, C935Y;Q939A)", "summary_of_the_method": "as §1"}, "[9]": {"target": "PUM1 PUF domain R8-KWN (Homo sapiens, UniProt Q14671 828-1176, N1122K;Y1123W;Q1126N)", "summary_of_the_method": "as §1"}, "[10]": {"target": "PUM1 PUF domain R3-DYG (Homo sapiens, UniProt Q14671 828-1176, C935D;R936Y;Q939G)", "summary_of_the_method": "as §1"}, "[11]": {"target": "T4, PUM1 PUF domain R6-GWQ (Homo sapiens, UniProt Q14671 828-1176, N1043G;Y1044W)", "T4 sequence": "T1 sequence with R216G, V217W, T220Q", "summary_of_the_method": "as §1"}, "[12]": {"target": "PUM1 PUF domain R7-KYF (Homo sapiens, UniProt Q14671 828-1176, S1079K;N1080Y;E1083F)", "summary_of_the_method": "as §1"}, "[13]": {"target": "PUM1 PUF domain R4-HHN (Homo sapiens, UniProt Q14671 828-1176, N971H;Q975N)", "summary_of_the_method": "as §1"}, "[14]": {"target": "PUM1 PUF domain R7-GVV (Homo sapiens, UniProt Q14671 828-1176, S1079G;N1080V;E1083V)", "summary_of_the_method": "as §1"}, "[15]": {"target": "PUM1 PUF domain R4-PRQ (Homo sapiens, UniProt Q14671 828-1176, N971P;H972R)", "summary_of_the_method": "as §1"}, "[16]": {"target": "PUM1 PUF domain R1-RKR (Homo sapiens, UniProt Q14671 828-1176, S863R;R864K;Q867R)", "summary_of_the_method": "as §1"}, "[17]": {"target": "PUM1 PUF domain R1-KMV (Homo sapiens, UniProt Q14671 828-1176, S863K;R864M;Q867V)", "summary_of_the_method": "as §1"}, "[18]": {"target": "PUM1 PUF domain R8-HHK (Homo sapiens, UniProt Q14671 828-1176, N1122H;Y1123H;Q1126K)", "summary_of_the_method": "as §1"}, "[19]": {"target": "PUM1 PUF domain R3-FCA (Homo sapiens, UniProt Q14671 828-1176, C935F;R936C;Q939A)", "summary_of_the_method": "as §1"}, "[20]": {"target": "PUM1 PUF domain R3-LSQ (Homo sapiens, UniProt Q14671 828-1176, C935L;R936S)", "summary_of_the_method": "as §1"}}, "note": "Changes are numbered by the printed parent chain."}
{"sequence": "GGCUAGAACUAGUGGAUCCCCCGGCGCCCGGCGGCUCGAGCCCGGGUAAGUGCAAAUAGUCUGCAUGCCGCCGGGCGCCAUGCCUGCAGGUCGACUCUAGAAAACAUG", "values": [{"measurement": "binding signal", "setting": "[1]", "result": "4.2 log2 enrichment (interaction score)"}]}
{"sequence": "GGCUAGAACUAGUGGAUCCCCCGGCGCCCGGCGGCUCGAGCCCGGGUAAGUGUCAAUAGUCUGCAUGCCGCCGGGCGCCAUGCCUGCAGGUCGACUCUAGAAAACAUG", "values": [{"measurement": "binding signal", "setting": "[2]", "result": "5.02 log2 enrichment (interaction score)"}, {"measurement": "binding signal", "setting": "[3]", "result": "4.73 log2 enrichment (interaction score)"}]}
{"sequence": "GGCUAGAACUAGUGGAUCCCCCGGCGCCCGGCGGCUCGAGCCCGGGUAAGUGUUAAUAGUCUGCAUGCCGCCGGGCGCCAUGCCUGCAGGUCGACUCUAGAAAACAUG", "values": [{"measurement": "binding signal", "setting": "[3]", "result": "4.89 log2 enrichment (interaction score)"}]}
{"sequence": "GGCUAGAACUAGUGGAUCCCCCGGCGCCCGGCGGCUCGAGCCCGGGUAAGUGUAAAUAGUCUGCAUGCCGCCGGGCGCCAUGCCUGCAGGUCGACUCUAGAAAACAUG", "values": [{"measurement": "binding signal", "setting": "[4]", "result": "3.68 log2 enrichment (interaction score)"}, {"measurement": "binding signal", "setting": "[5]", "result": "3.58 log2 enrichment (interaction score)"}, {"measurement": "binding signal", "setting": "[6]", "result": "1.36 log2 enrichment (interaction score)"}, {"measurement": "binding signal", "setting": "[7]", "result": "3.24 log2 enrichment (interaction score)"}, {"measurement": "binding signal", "setting": "[8]", "result": "0.87 log2 enrichment (interaction score)"}, {"measurement": "binding signal", "setting": "[9]", "result": "2.44 log2 enrichment (interaction score)"}, {"measurement": "binding signal", "setting": "[10]", "result": "3.9 log2 enrichment (interaction score)"}, {"measurement": "binding signal", "setting": "[3]", "result": "3.48 log2 enrichment (interaction score)"}, {"measurement": "binding signal", "setting": "[11]", "result": "5.78 log2 enrichment (interaction score)"}]}
{"sequence": "GGCUAGAACUAGUGGAUCCCCCGGCGCCCGGCGGCUCGAGCCCGGGUAAGUCUAAAUAGUCUGCAUGCCGCCGGGCGCCAUGCCUGCAGGUCGACUCUAGAAAACAUG", "values": [{"measurement": "binding signal", "setting": "[12]", "result": "6.02 log2 enrichment (interaction score)"}]}
{"sequence": "GGCUAGAACUAGUGGAUCCCCCGGCGCCCGGCGGCUCGAGCCCGGGUAAGUGUAUAUAGUCUGCAUGCCGCCGGGCGCCAUGCCUGCAGGUCGACUCUAGAAAACAUG", "values": [{"measurement": "binding signal", "setting": "[13]", "result": "6.48 log2 enrichment (interaction score)"}]}
{"sequence": "GGCUAGAACUAGUGGAUCCCCCGGCGCCCGGCGGCUCGAGCCCGGGUAAGUAUAAAUAGUCUGCAUGCCGCCGGGCGCCAUGCCUGCAGGUCGACUCUAGAAAACAUG", "values": [{"measurement": "binding signal", "setting": "[12]", "result": "3.75 log2 enrichment (interaction score)"}]}
{"sequence": "GGCUAGAACUAGUGGAUCCCCCGGCGCCCGGCGGCUCGAGCCCGGGUAAGUUUAAAUAGUCUGCAUGCCGCCGGGCGCCAUGCCUGCAGGUCGACUCUAGAAAACAUG", "values": [{"measurement": "binding signal", "setting": "[14]", "result": "2.6 log2 enrichment (interaction score)"}]}
{"sequence": "GGCUAGAACUAGUGGAUCCCCCGGCGCCCGGCGGCUCGAGCCCGGGUAAGUGUACAUAGUCUGCAUGCCGCCGGGCGCCAUGCCUGCAGGUCGACUCUAGAAAACAUG", "values": [{"measurement": "binding signal", "setting": "[15]", "result": "3.53 log2 enrichment (interaction score)"}]}
{"sequence": "GGCUAGAACUAGUGGAUCCCCCGGCGCCCGGCGGCUCGAGCCCGGGUAAGUGUAAAUUGUCUGCAUGCCGCCGGGCGCCAUGCCUGCAGGUCGACUCUAGAAAACAUG", "values": [{"measurement": "binding signal", "setting": "[16]", "result": "3.15 log2 enrichment (interaction score)"}]}
{"sequence": "GGCUAGAACUAGUGGAUCCCCCGGCGCCCGGCGGCUCGAGCCCGGGUAAGGGUAAAUAGUCUGCAUGCCGCCGGGCGCCAUGCCUGCAGGUCGACUCUAGAAAACAUG", "values": [{"measurement": "binding signal", "setting": "[9]", "result": "2.68 log2 enrichment (interaction score)"}]}
{"sequence": "GGCUAGAACUAGUGGAUCCCCCGGCGCCCGGCGGCUCGAGCCCGGGUAAGUGUAAAUCGUCUGCAUGCCGCCGGGCGCCAUGCCUGCAGGUCGACUCUAGAAAACAUG", "values": [{"measurement": "binding signal", "setting": "[17]", "result": "3.19 log2 enrichment (interaction score)"}, {"measurement": "binding signal", "setting": "[16]", "result": "3.04 log2 enrichment (interaction score)"}]}
{"sequence": "GGCUAGAACUAGUGGAUCCCCCGGCGCCCGGCGGCUCGAGCCCGGGUAAGCGUAAAUAGUCUGCAUGCCGCCGGGCGCCAUGCCUGCAGGUCGACUCUAGAAAACAUG", "values": [{"measurement": "binding signal", "setting": "[6]", "result": "2.71 log2 enrichment (interaction score)"}, {"measurement": "binding signal", "setting": "[18]", "result": "3.15 log2 enrichment (interaction score)"}, {"measurement": "binding signal", "setting": "[9]", "result": "2.89 log2 enrichment (interaction score)"}]}
{"sequence": "GGCUAGAACUAGUGGAUCCCCCGGCGCCCGGCGGCUCGAGCCCGGGUAAGUGUAAGUAGUCUGCAUGCCGCCGGGCGCCAUGCCUGCAGGUCGACUCUAGAAAACAUG", "values": [{"measurement": "binding signal", "setting": "[8]", "result": "5.09 log2 enrichment (interaction score)"}, {"measurement": "binding signal", "setting": "[19]", "result": "5.61 log2 enrichment (interaction score)"}]}
{"sequence": "GGCUAGAACUAGUGGAUCCCCCGGCGCCCGGCGGCUCGAGCCCGGGUAAGUGUAAUUAGUCUGCAUGCCGCCGGGCGCCAUGCCUGCAGGUCGACUCUAGAAAACAUG", "values": [{"measurement": "binding signal", "setting": "[20]", "result": "4.75 log2 enrichment (interaction score)"}, {"measurement": "binding signal", "setting": "[10]", "result": "1.49 log2 enrichment (interaction score)"}]}
